Values joined by “and” are separate entries in the source; they are usually repeats but may differ in a detail not shown here. Equal values may be shown once. Out of some 5,500 compounds screened, about 2,000 (36%) were called active. Not shown: some 18% with an inconclusive outcome. Rule as the data show it: active = normalized growth mostly below about 0.91 (no sharp cut-off); inconclusive = no clear call, values can overlap the other calls; inactive = mostly above about 0.92. Some of the results follow.
Assay: chemical genetic growth profiling, strain panel (AID 1159580);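 also: tested at 20 µM; growth read once vehicle control cultures reached saturation at 30 °C; 1 = growth at the plate median or of vehicle wells; lower values mean less growth of the strain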
Conditions: growth OD

Measured: normalized growth

CC(C)(C)NCC(O)c1ccc(O)c(CO)c1 (stereo not given)
inactive: S. cerevisiae deletion strains, locus YJR075W, strain HOC1, active compounds read low 0.997 and 1.01 | S. cerevisiae deletion strains, locus YKL009W, strain mrt4, active compounds read low 1.02 | S. cerevisiae deletion strains, locus YKL068W, active compounds read low 1.01 | S. cerevisiae deletion strains, locus YKL085W, strain MDH1 (second series), active compounds read low 1.03 | S. cerevisiae deletion strains, locus YKL085W, strain MDH1, active compounds read low 1.03 | S. cerevisiae deletion strains, locus YKL160W, strain elf1, active compounds read low 1.02 | S. cerevisiae deletion strains, locus YKL190W, strain CNB1, active compounds read low 1.02 | S. cerevisiae deletion strains, locus YKR001C, strain vps1, active compounds read low 1.01 | S. cerevisiae deletion strains, locus YKR026C, strain gcn3, active compounds read low 0.999 | S. cerevisiae deletion strains, locus YKR091W, strain srl3, active compounds read low 1 | S. cerevisiae deletion strains, locus YLL001W, strain dnm1, active compounds read low 1.02 | S. cerevisiae deletion strains, locus YLL026W, active compounds read low 1 | S. cerevisiae deletion strains, locus YLL041C, strain sdh2, active compounds read low 1.02 | S. cerevisiae deletion strains, locus YLR027C, strain aat2, active compounds read low 1.01 | S. cerevisiae deletion strains, locus YLR039C, strain RIC1, active compounds read low 1.06 | S. cerevisiae deletion strains, locus YLR058C, strain SHM2, active compounds read low 1.01 | S. cerevisiae deletion strains, locus YLR102C, strain apc9, active compounds read low 1.01 | S. cerevisiae deletion strains, locus YLR113W, strain HOG1, active compounds read low 1.01 | S. cerevisiae deletion strains, locus YLR221C, strain rsa3, active compounds read low 1.01 | S. cerevisiae deletion strains, locus YLR258W, strain gsy2, active compounds read low 1.02 | S. cerevisiae deletion strains, locus YLR262C, strain YPT6 (second series), active compounds read low 1 | S. cerevisiae deletion strains, locus YLR262C, strain YPT6, active compounds read low 1.04 | S. cerevisiae deletion strains, locus YLR268W, strain sec22, active compounds read low 1.02 | S. cerevisiae deletion strains, locus YLR320W, strain mms22, active compounds read low 1.02 | S. cerevisiae deletion strains, locus YLR330W, strain CHS5, active compounds read low 1.01 | S. cerevisiae deletion strains, locus YLR342W, strain FKS1 (second series), active compounds read low 1.04 | S. cerevisiae deletion strains, locus YLR342W, strain FKS1, active compounds read low 1.01 | S. cerevisiae deletion strains, locus YLR357W, strain rsc2, active compounds read low 1.04 | S. cerevisiae deletion strains, locus YLR370C, strain arc18, active compounds read low 1.01 | S. cerevisiae deletion strains, locus YLR371W, strain rom2, active compounds read low 1 | S. cerevisiae deletion strains, locus YLR384C, strain iki3, active compounds read low 1.02 | S. cerevisiae deletion strains, locus YLR418C, strain cdc73, active compounds read low 1.05 | S. cerevisiae deletion strains, locus YML016C, strain PPZ1, active compounds read low 1.01 | S. cerevisiae deletion strains, locus YML032C, strain rad52, active compounds read low 1.01 | S. cerevisiae deletion strains, locus YML120C, strain ndi1, active compounds read low 1 | S. cerevisiae deletion strains, locus YML124C, strain tub3, active compounds read low 1.01 | S. cerevisiae deletion strains, locus YMR058W, strain fet3, active compounds read low 1 | S. cerevisiae deletion strains, locus YMR078C, strain ctf18, active compounds read low 1.02 | S. cerevisiae deletion strains, locus YMR125W, strain sto1, active compounds read low 1.03 | S. cerevisiae deletion strains, locus YMR129W, active compounds read low 1.01 | S. cerevisiae deletion strains, locus YMR205C, strain PFK2, active compounds read low 1.02 | S. cerevisiae deletion strains, locus YMR223W, strain ubp8, active compounds read low 1.06 | S. cerevisiae deletion strains, locus YMR231W, strain pep5, active compounds read low 1.01 | S. cerevisiae deletion strains, locus YMR263W, strain SAP30, active compounds read low 1.02 and 1 | S. cerevisiae deletion strains, locus YMR307W, strain GAS1, active compounds read low 1.11 and 0.997 and 0.979 | S. cerevisiae deletion strains, locus YNL067W, strain RPL9B, active compounds read low 1.01 | S. cerevisiae deletion strains, locus YNL071W, strain lat1, active compounds read low 1 | S. cerevisiae deletion strains, locus YNL128W, strain TEP1, active compounds read low 1.02 | S. cerevisiae deletion strains, locus YNL175C, strain NOP13, active compounds read low 1 and 1.03 | S. cerevisiae deletion strains, locus YNL183C, strain NPR1, active compounds read low 0.974 | S. cerevisiae deletion strains, locus YNL197C, strain WHI3, active compounds read low 1 and 1.01 | S. cerevisiae deletion strains, locus YNL209W, strain ssb2, active compounds read low 1.02 | S. cerevisiae deletion strains, locus YNL224C, strain SQS1, active compounds read low 0.996 and 1 | S. cerevisiae deletion strains, locus YNL233W, strain BNI4, active compounds read low 0.99 | S. cerevisiae deletion strains, locus YNL248C, strain rpa49, active compounds read low 1.03 | S. cerevisiae deletion strains, locus YNL250W, strain rad50, active compounds read low 1.02 | S. cerevisiae deletion strains, locus YNL271C, strain bni1, active compounds read low 1.02 | S. cerevisiae deletion strains, locus YNL298W, strain CLA4, active compounds read low 1.02 | S. cerevisiae deletion strains, locus YNL307C, strain MCK1, active compounds read low 1.02 | S. cerevisiae deletion strains, locus YNL322C, strain KRE1 (second series), active compounds read low 1.01 | S. cerevisiae deletion strains, locus YNL322C, strain KRE1, active compounds read low 1.01 and 1.03 | S. cerevisiae deletion strains, locus YNR049C, strain mso1, active compounds read low 1.01 | S. cerevisiae deletion strains, locus YNR052C, strain pop2, active compounds read low 1.02 | S. cerevisiae deletion strains, locus YOL006C, strain TOP1, active compounds read low 1.05 | S. cerevisiae deletion strains, locus YOL012C, strain htz1 1.03 | S. cerevisiae deletion strains, locus YOL147C, strain pex11, active compounds read low 1.02 | S. cerevisiae deletion strains, locus YOR001W, strain rrp6, active compounds read low 1.01 | S. cerevisiae deletion strains, locus YOR061W, strain CKA2, active compounds read low 1.01 | S. cerevisiae deletion strains, locus YOR069W, strain VPS5, active compounds read low 1.01 | S. cerevisiae deletion strains, locus YOR070C, strain gyp1, active compounds read low 1.02 | S. cerevisiae deletion strains, locus YOR080W, strain dia2, active compounds read low 1.03 | S. cerevisiae deletion strains, locus YOR083W, strain WHI5 (second series), active compounds read low 1.01 | S. cerevisiae deletion strains, locus YOR083W, strain WHI5, active compounds read low 0.966 | S. cerevisiae deletion strains, locus YOR106W, strain vam3, active compounds read low 1.01 | S. cerevisiae deletion strains, locus YOR136W, strain idh2, active compounds read low 1.02 | S. cerevisiae deletion strains, locus YOR144C, strain elg1, active compounds read low 1.02 | S. cerevisiae deletion strains, locus YOR184W, strain ser1, active compounds read low 1.02 | S. cerevisiae deletion strains, locus YOR231W, strain MKK1, active compounds read low 1.02 | S. cerevisiae deletion strains, locus YOR265W, strain rbl2, active compounds read low 1.01 | S. cerevisiae deletion strains, locus YOR270C, strain vph1, active compounds read low 1.02 | S. cerevisiae deletion strains, locus YOR290C, strain snf2, active compounds read low 1.03 | S. cerevisiae deletion strains, locus YOR316C, strain cot1, active compounds read low 1.01 | S. cerevisiae deletion strains, locus YPL051W, strain arl3, active compounds read low 1.01 | S. cerevisiae deletion strains, locus YPL055C, strain LGE1, active compounds read low 1.01 | S. cerevisiae deletion strains, locus YPL078C, strain atp4, active compounds read low 1 | S. cerevisiae deletion strains, locus YPL106C, strain sse1, active compounds read low 1.04 | S. cerevisiae deletion strains, locus YPL240C, strain hsp82, active compounds read low 1.02 | S. cerevisiae deletion strains, locus YPL241C, strain CIN2, active compounds read low 1.01 | S. cerevisiae deletion strains, locus YPL256C, strain CLN2, active compounds read low 1.04 | S. cerevisiae deletion strains, locus YPR119W, strain clb2, active compounds read low 1.01 | S. cerevisiae deletion strains, locus YPR141C, strain kar3, active compounds read low 1.01 | S. cerevisiae deletion strains, locus YPR163C, strain tif3, active compounds read low 1.02 | S. cerevisiae deletion strains, locus YPR167C, strain met16, active compounds read low 1.02 | S. cerevisiae deletion strains, strain wtn01, active compounds read low 1.04 | S. cerevisiae strains, strain wild type, active compounds read low 1.01

From PubChem BioAssay AID1159580 (chemical genetic matrix, 2015)
